Active and inactive are the calls of the source. Calls follow the shape of the dose curve; as a rule, active = well fitted curve in the direction sought with a large enough effect; inconclusive = small, poorly fitted or top-dose-only effect, or effect the other way, or another doubt; inactive = no such curve, though single readings can be large or run the other way.

Beta-2 adrenergic receptor (Homo sapiens), sequence (P07550 whole entry, looked up): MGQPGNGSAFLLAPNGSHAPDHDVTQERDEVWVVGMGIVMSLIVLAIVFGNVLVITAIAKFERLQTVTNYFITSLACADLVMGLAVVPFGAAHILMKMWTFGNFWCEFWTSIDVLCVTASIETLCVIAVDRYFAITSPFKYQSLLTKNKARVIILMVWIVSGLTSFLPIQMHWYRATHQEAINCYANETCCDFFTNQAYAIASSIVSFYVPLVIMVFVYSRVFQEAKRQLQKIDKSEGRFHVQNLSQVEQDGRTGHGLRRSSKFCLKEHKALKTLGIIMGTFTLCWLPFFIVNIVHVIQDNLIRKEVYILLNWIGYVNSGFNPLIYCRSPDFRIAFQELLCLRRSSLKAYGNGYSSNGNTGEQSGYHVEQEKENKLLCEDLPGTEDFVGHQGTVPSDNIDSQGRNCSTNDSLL

This assay addresses Beta-2 adrenergic receptor (Homo sapiens) (UniProt P07550). The experiment in a line: qHTS validation assay of beta-arrestin-biased ligands of beta2-adrenergic receptor (AID 485366). The conditions noted are these: cell-based beta-arrestin recruitment to ADRB2, qHTS; series mostly up to 46.1 µM. An excerpt: NIH Molecular Libraries Probe Production Network [MLPCN]
NIH Chemical Genomics Center [NCGC]
PI: Bryan Roth and Bob Lefkowitz
The concept of biased agonism is an emerging concept of molecular pharmacology which proposes that seven transmembrane receptors (7TMRs) or G protein-coupled receptors (GPCRs), exist in multiple signaling conformations and complexes and that ligands (either agonists or antagonists) can induce signaling biased responses for distinct signal transduction cascades.
Furthermore, accumulating evidence over the last decade has drawn attention to a novel function of beta-arrestins as signal transducers that scaffold various signaling molecules upon activation of 7TMRs. […] This beta-arrestin-biased signaling presumably leads to distinct physiological outcomes from those by G protein activation.
Additionally, the active receptor conformations which […] on this beta-arrestin signaling are likely different from those activating G protein signaling
The goal of this screening project will be to discover and optimize novel beta-arrestin-biased ligands for beta2-AR signaling. A luminescent cell-based assay for beta2-AR-mediated agonism, known as the Tango assay, has been validated in which ligand binding of a recombinant beta2-AR and subsequent recruitment of a recombinant beta-arrestin lead to the release of the transcriptional activator tTA, which upregulates transcription of a tTA-responsive luciferase gene. […] Compounds were screened as a concentration-titration series that ranged from 46 microM to 0.6 nM.
NCGC Assay Protocol Summary:
Tango cells were dispensed into white, solid, tissue-culture-treated 1536-well plates at 1500 cells/well in DMEM, containing 1% fetal bovine serum (FBS). Then, 23 nL of compounds or DMSO were delivered to each well using a pin tool. Plates were incubated at 37 degrees C, 5% CO2 for 18 hr. Then 2.5 uL luminescent substrate mix (in-house prepared: 150 mM Tris-Cl, pH 7.6, 3 mM MgCl2, 1% Triton X-100, 5 mM DTT, 0.5 mM CoA, 0.15 mM ATP, 0.44 mM D-luciferin, final concentrations) was added to each well. Plates were then incubated for 15 minutes at room temperature, and subsequently measured on a ViewLux plate reader for luminescent signal using a clear filter with a 10 second exposure and 2x binning. The %Activity was determined from the corrected luminescence values.
Concentration-response curves were fitted to the signals arising from the resulting luminescence. The concentration-effect curves were then classified based on curve quality (r2), response magnitude and degree of measured activity, and compounds were subsequently categorized based on their curve class.
Keywords: biased agonism, beta2-AR, beta-arrestin, GPCR, 7TMR, Tango, luminescence, MLSMR, MLPCN, NIH Roadmap, qHTS, NCGC
Take `NC(=O)c1cccc(N)c1`: the outcome was inactive.
With `CC1CC2C3CCC4=CC(=O)C=C[C@]4(C)[C@@]3(F)[C@@H](O)C[C@]2(C)[C@@]1(O)C(=O)CO` (stereo partly specified) the entry was “inactive”; with `CCCCS(=N)(=O)CCC(N)C(=O)O` (stereo unspecified), “inactive”; with `O=C(O)C1CCCN(CCC=C(c2ccccc2)c2ccccc2)C1` (stereo unspecified), “inactive”.
For the compound `CC1=C(C(=O)O)N2C(=O)[C@@H](NC(=O)C(N)c3ccccc3)[C@H]2SC1` (stereo partly specified), the call was inactive.
On to `N[C@@H](Cc1ccc(O)c(O)c1)C(=O)O`, for which the outcome was inactive.
To `NC(=O)c1ccc2[nH]ccc2c1` belongs “inactive”; to `OCc1ccc(-c2nn(Cc3ccccc3)c3ccccc23)o1`, “inactive”; to `COc1cc2nc(N3CCCN(C)CC3)nc(NC3CCN(Cc4ccccc4)CC3)c2cc1OC`, “inactive”.
For `CCN(CC)CCn1c(=O)c(Cc2ccc(OC)cc2)nc2ccccc21`, the compound was classed as inactive.
With `CC(=O)[C@H]1CC[C@H]2[C@@H]3CCC4=CC(=O)CC[C@]4(C)[C@H]3CC[C@]12C` the entry was “inactive”.
With `Nc1nc(N)c2nc(CNc3ccc(C(=O)NC(CCC(=O)O)C(=O)O)cc3)cnc2n1` (stereo unspecified) the entry was “inactive”; with `COc1cc2ncnc(Nc3cccc(Cl)c3)c2cc1OC`, “inactive”.
For the compound `CCN(CC)CC#CCOC(=O)C(O)(c1ccccc1)C1CCCCC1` (stereo unspecified), the compound was classed as inactive.
On to `Cc1ccc(S(=O)(=O)N[C@@H](Cc2ccccc2)C(=O)CCl)cc1`, for which the compound was called inactive.
Take `CCN1CCCC1CNC(=O)c1cc(S(N)(=O)=O)ccc1OC` (stereo unspecified): the outcome was inactive.

Values taken from PubChem BioAssay (NCATS).
